Assay results from PubChem BioAssay.
The source made the active and inactive calls.

Columns and labels:
[1] = small molecules captured by biotinylated probe aFSTL3 – biochemical, small-molecule microarray, fluorescence 635/667, stem cell growth factor project, primary screen (AID 1064); settings: higher = more signal;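 also: measures binding of the biotinylated anti-FSTL3 antibody to printed compounds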
[2] = binders from COS7 lysate, DM2A8 probe, primary screen, torsin A project, cell lysate, small-molecule microarray, fluorescence 635/667 (AID 1065); settings: higher = more signal, COS7 lysate expressing mutant human TOR1A
[3] = small molecules captured by biotinylated probe aFGF2 – biochemical, small-molecule microarray, fluorescence 635/667, stem cell growth factor project, primary screen (AID 1067); settings: higher = more signal;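 also: measures binding of biotinylated aFGF2 protein to printed compounds on slides; z-score merges feature fluorescence and signal-to-noise across triplicate slides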
[4] = small molecules captured by biotinylated probe aFGF10 – biochemical, small-molecule microarray, fluorescence 635/667, stem cell growth factor project, primary screen (AID 1071); settings: higher = more signal;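 also: score merges 667 nm spot intensity and signal to noise from triplicate slides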
[5] = target: Neurogenic locus notch homolog protein 2 (Homo sapiens) (UniProt Q04721); test: small molecules binding Notch2 protein – biochemical, small-molecule microarray, 635 nm fluorescence, stem cell growth factors, primary screen (AID 1073); settings: higher = more signal
[6] = target: Pro-neuregulin-1, membrane-bound isoform (Homo sapiens) (UniProt Q02297); test: small molecules binding neuregulin-1 protein – biochemical, small-molecule microarray, fluorescence 635/667, psychiatric disease protein project, primary screen (AID 1075); settings: NRG1 binding, 635 nm fluorescence, higher = more signal;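 also: score combines 667 nm spot fluorescence with signal to noise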
[7] = tested on: Neuregulin-1 EGF-like domain; test: small molecules binding NRG1 EGF domain – biochemical, small-molecule microarray, 635 nm fluorescence, primary screen (AID 1081); settings: higher = more signal;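 also: binding of the protein to compounds printed on small-molecule microarray slides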
[8] = FRG1 expression reporter modulators in myotubes – cell-based, C2C12 myotubes, firefly/Renilla luciferase, luminescence, FRG1 inhibition for FSHD, primary screen (AID 1084); settings: FRG1 promoter luciferase, higher = more signal, called active from +8 up or from −8 down
[9] = small molecules captured by biotinylated probe aFST – biochemical, small-molecule microarray, fluorescence 635/667, stem cell growth factor project, primary screen (AID 1086); settings: higher = more signal;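 also: score merges 667 nm fluorescence with signal-to-noise of each printed compound spot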
[10] = binders of probe aHhip on microarray, primary screen, stem cell growth factor project, biochemical, small-molecule microarray, fluorescence 635/667 (AID 1087); settings: higher = more signal;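 also: score merges spot fluorescence at 667nm with spot signal to noise ratio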

Chain of Pro-neuregulin-1, membrane-bound isoform (Homo sapiens) (Q02297 whole entry, looked up, the tested form may be a part, canonical isoform): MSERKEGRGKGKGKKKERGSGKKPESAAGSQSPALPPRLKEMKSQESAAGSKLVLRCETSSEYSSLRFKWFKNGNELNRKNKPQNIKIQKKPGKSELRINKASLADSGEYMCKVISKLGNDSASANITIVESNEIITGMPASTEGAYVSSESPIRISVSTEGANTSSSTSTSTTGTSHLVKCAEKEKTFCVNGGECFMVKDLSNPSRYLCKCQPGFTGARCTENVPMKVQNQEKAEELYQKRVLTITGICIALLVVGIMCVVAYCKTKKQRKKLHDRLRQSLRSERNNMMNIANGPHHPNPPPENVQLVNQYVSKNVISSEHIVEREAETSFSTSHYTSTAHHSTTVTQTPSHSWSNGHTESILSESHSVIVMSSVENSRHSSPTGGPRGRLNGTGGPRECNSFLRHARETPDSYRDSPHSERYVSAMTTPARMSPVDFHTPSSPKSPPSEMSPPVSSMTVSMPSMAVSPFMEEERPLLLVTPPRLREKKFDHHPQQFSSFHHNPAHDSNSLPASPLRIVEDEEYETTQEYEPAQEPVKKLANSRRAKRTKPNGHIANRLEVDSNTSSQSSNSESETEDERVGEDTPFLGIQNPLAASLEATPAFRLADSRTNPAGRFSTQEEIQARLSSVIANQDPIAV
Chain of Neurogenic locus notch homolog protein 2 (Homo sapiens) (Q04721 whole entry, looked up, canonical isoform): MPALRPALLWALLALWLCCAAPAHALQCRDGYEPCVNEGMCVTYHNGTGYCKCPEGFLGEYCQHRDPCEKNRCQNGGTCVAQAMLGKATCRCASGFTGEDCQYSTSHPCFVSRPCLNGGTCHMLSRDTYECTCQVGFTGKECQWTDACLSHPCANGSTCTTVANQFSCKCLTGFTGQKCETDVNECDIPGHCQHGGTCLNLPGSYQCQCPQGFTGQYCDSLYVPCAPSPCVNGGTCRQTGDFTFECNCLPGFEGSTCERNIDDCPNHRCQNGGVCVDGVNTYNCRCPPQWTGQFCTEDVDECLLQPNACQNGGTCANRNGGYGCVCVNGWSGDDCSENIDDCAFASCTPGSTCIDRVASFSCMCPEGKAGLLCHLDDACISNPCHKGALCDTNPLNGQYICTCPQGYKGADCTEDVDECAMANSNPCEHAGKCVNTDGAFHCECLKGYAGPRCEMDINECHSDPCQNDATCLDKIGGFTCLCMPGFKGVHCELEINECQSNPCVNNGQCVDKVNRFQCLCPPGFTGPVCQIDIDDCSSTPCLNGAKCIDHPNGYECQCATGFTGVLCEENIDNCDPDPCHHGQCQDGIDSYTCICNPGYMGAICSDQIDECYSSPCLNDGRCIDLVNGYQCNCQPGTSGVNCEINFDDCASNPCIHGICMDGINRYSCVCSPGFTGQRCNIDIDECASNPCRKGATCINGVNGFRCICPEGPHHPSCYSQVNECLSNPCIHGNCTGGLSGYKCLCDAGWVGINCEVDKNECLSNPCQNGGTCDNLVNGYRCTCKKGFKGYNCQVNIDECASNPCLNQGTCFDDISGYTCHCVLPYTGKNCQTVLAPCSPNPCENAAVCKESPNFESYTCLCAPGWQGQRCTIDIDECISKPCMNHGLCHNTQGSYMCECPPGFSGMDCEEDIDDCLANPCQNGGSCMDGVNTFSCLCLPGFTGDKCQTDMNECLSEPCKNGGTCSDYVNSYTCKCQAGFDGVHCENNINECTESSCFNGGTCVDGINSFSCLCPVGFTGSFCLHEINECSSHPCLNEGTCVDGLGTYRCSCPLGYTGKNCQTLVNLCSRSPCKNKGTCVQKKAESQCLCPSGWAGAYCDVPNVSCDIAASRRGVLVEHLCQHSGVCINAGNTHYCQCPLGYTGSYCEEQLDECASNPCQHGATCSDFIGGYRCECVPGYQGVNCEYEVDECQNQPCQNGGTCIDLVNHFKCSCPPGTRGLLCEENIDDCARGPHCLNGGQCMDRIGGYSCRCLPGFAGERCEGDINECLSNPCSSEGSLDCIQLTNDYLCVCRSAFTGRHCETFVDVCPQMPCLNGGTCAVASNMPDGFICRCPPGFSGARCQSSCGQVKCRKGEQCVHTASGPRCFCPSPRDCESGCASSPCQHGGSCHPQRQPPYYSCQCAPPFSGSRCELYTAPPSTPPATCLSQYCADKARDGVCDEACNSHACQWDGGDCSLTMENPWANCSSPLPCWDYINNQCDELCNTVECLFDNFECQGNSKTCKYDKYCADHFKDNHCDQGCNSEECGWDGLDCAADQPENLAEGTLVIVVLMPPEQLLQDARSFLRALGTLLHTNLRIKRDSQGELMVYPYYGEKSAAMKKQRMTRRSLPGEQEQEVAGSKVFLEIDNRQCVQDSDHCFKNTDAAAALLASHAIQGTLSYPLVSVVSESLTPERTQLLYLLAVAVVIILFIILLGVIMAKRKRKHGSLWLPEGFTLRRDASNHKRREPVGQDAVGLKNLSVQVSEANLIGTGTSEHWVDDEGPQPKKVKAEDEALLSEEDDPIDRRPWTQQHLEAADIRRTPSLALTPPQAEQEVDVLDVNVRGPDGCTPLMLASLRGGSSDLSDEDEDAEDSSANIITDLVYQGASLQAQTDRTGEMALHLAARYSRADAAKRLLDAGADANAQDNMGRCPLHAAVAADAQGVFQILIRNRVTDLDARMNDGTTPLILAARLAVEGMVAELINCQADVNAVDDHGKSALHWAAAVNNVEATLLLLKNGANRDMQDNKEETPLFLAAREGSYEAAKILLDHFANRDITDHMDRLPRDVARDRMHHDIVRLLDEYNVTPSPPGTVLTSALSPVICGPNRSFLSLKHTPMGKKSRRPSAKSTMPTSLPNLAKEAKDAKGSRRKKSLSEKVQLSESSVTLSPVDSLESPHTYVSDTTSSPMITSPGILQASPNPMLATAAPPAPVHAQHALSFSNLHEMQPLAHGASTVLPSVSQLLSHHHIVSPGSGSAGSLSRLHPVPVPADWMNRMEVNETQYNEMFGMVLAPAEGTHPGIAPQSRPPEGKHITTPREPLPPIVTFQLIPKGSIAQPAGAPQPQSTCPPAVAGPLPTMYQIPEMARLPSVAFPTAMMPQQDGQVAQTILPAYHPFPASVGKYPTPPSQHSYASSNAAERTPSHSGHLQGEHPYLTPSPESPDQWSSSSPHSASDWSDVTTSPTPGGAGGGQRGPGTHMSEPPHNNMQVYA

Structure (SMILES) | composite z-score [1] | composite z-score [2] | composite z-score [3] | composite z-score [4] | composite z-score [5] | composite z-score [6] | composite z-score [7] | z-score [8] | composite z-score [9] | composite z-score [10]
Cc1ccc(S[C@]2(C(=O)NCC(C)C)CC(=O)N(C3Cc4ccccc4C3)[C@@H]2c2ccc(CO)cc2I)cc1 | 0.757 | -0.5 | -0.0238 | 0.166 | -1.01 | 0.123 | -0.126 | -1.83 (inactive) | 0.962 | 0.513
CN(C)C(=O)[C@@]1(CCC(=O)OC(C)(C)C)N=C(c2ccc(OCCCO)cc2)O[C@H]1c1ccccc1CN=[N+]=[N-] | -0.0162 | 1.01 | 0.0408 | 0.39 | 1.06 | 1.92 | 1.28 | -0.119 (inactive) | 0.717 | 0.0373
COC(=O)[C@@]1(Cc2ccc(OC)cc2)[C@H]2c3cc(C(=O)N4CCCC4)n(Cc4ccc(S(C)(=O)=O)cc4)c3C[C@H]2CN1C(=O)c1ccccc1 | 0.438 | -0.208 | 0.296 | 0.587 | 1.59 | 2.07 | 1.31 | 0.862 (inactive) | 1.25 | 0.0053
CCCCNC(=O)c1ccc(C#C[Si](C(C)C)(C(C)C)C(C)C)c(OC(C)=O)c1 | -0.294 | -0.189 | -0.108 | 0.493 | 1.57 | 0.812 | 1.09 | -0.198 (inactive) | 0.207 | 0.0722
NC(=O)NCC#Cc1ccc2c(c1)[C@]1(C(=O)N2)[C@H](C(=O)N2CCN(c3ncccn3)CC2)[C@H]2C(=O)O[C@H](c3ccccc3)[C@H](c3ccccc3)N2[C@@H]1c1ccc(OCCO)cc1 | 0.0085 | 0.0039 | -0.0222 | 0.375 | 0.884 | 0.133 | 0.148 | 1.62 (inactive) | 0.548 | 0.0659
COCCOC(=O)N1C(=O)[C@@]2(c3cc(C#CCCO)ccc31)[C@H](C(=O)N1CCCCCCC1)[C@H]1C(=O)O[C@H](c3ccccc3)[C@H](c3ccccc3)N1[C@@H]2c1ccccc1OCCO | 3.32 | 0.659 | 0.688 | 0.473 | 1.43 | 1.85 | 1.18 | 0.253 (inactive) | 3.07 | 0.891
CCOC(=O)C1=CC[C@@H](c2ccccc2)N(S(=O)(=O)c2ccc(C)cc2)[C@H]1C=Cc1ccccc1 | 0.162 | -0.0855 | -0.04 | 0.694 | 0.471 | 0.941 | 0.918 | -3.49 (inactive) | 0.47 | 0.0373
[N-]=[N+]=NCc1ccccc1C[C@@]1(C(=O)N2CCCCC2)N=C(c2ccc(OCCCO)cc2)O[C@@H]1c1ccccc1CN=[N+]=[N-] | 0.319 | 1.42 | 0.0234 | 0.144 | 1.14 | 0.698 | 0.901 | -3.69 (inactive) | 0.828 | -0.177
C=C(CCCC)C(=O)CC[C@H](OC(C)=O)c1ccc(OCCO)cc1 | -0.222 | -0.0212 | -0.214 | -0.253 | -0.989 | -0.189 | -0.67 | 0.38 (inactive) | -0.358 | 3.01
CC(C)[Si]1(C(C)C)OCc2cc(-c3ccc(-c4ccc(Cl)c(Cl)c4)o3)nc(CCc3ccccc3)c21 | 0.0051 | -0.217 | -0.0332 | -0.175 | -0.412 | 0.572 | 0.261 | 0.999 (inactive) | -0.0731 | -0.201
COCCOC(=O)N1C(=O)[C@@]2(c3cc(C#Cc4ccc(OC)cc4)ccc31)[C@H](C(=O)NC[C@H](O)c1ccccc1)[C@H]1C(=O)O[C@H](c3ccccc3)[C@H](c3ccccc3)N1[C@@H]2c1ccc(OCCO)cc1 | -0.157 | 0.946 | -0.12 | 0.912 | 1.12 | 1.46 | 1.28 | 0.643 (inactive) | 0.41 | -0.0994
C=CCC(OC(C)=O)[C@@H]1[C@@H](N(Cc2ccc(-c3cccc(C(F)(F)F)c3)o2)C(=O)Cc2ccc(OC)cc2)c2cc(OCCCO)ccc2N1C(=O)Cc1ccc2ccccc2c1 (stereo not given in full) | -0.131 | -0.919 | -0.0715 | -0.139 | -0.696 | 0.465 | 0.113 | -0.734 (inactive) | 0.069 | 0.0505
COc1cc(NN2C(C(O)C3CCCCC3)C=CC3C(=O)N(c4ccccc4)C(=O)C32)cc(OC)c1OC (stereo not given) | 1.44 | -0.28 | -0.116 | 0.56 | 1.7 | 1.67 | 1.18 | 0.374 (inactive) | 0.964 | -0.202
COC(=O)[C@@]1(Cc2ccc(OC)cc2)[C@H]2c3cc(C(=O)N4CCCC4)n(Cc4ccc(OC(F)(F)F)cc4)c3C[C@H]2CN1C(=O)c1ccccc1 | 0.572 | -1.05 | 0.225 | 0.703 | 1.74 | 1.39 | 0.283 | 0.612 (inactive) | 1.28 | 0.113
CCCNC(=O)[C@@]1(Sc2ccc(C)cc2)CC(=O)N(C2CCCCC2)[C@@H]1c1ccc(CO)cc1I | 0.152 | 0.481 | -0.0788 | 0.182 | 0.517 | 0.772 | 1.25 | -3.57 (inactive) | -0.0962 | -0.383
CC(C)CCC[C@@H](C)[C@H]1CC[C@@]2(C)C3=C(CC[C@]12C)[C@@]1(C)CC[C@H](OC(=O)c2ccccc2)C(C)(C)C1CC3 (stereo not given in full) | -0.438 | 0.299 | -0.0916 | 0.157 | 0.474 | 0.0304 | -0.0239 | -0.374 (inactive) | 0.526 | 0.93
[N-]=[N+]=Nc1ccccc1C[C@@]1(C(=O)O)N=C(c2ccc(OCCCO)cc2)O[C@@H]1c1ccccc1N=[N+]=[N-] | 0.943 | 0.211 | 0.0171 | 0.325 | 1.37 | 1.95 | 1.21 | -0.22 (inactive) | 1.36 | -0.283
COc1cc2c(cc1O)C(c1cccs1)N(Cc1sc3ccccc3c1Cl)CC2 (stereo not given) | -0.181 | 1.14 | 0.115 | 1.18 | 1.55 | 2.09 | 1.42 | -0.19 (inactive) | 1.11 | 3.57
C=C[C@@H](OC)[C@H](OC(=O)Nc1ccc(OC)cc1)c1ccc(OC)c(O)c1 | 0.54 | -0.998 | -0.087 | -0.624 | -1.06 | -0.401 | 1.23 | 3.56 (inactive) | -0.857 | 0.0505
O=C1OCCC=C[C@H]2OC34C=CCN(c5ccc(Cl)cc5)C(=O)[C@H]3N(CCCCCCO)C(=O)[C@@H]4C12 (stereo not given in full) | 0.43 | -0.0789 | -0.116 | -0.683 | -0.879 | -0.221 | 1.24 | 0.45 (inactive) | -0.257 | -0.226
CC(C)C(CO)N1C(=O)[C@@H]2[C@H]3C(=O)OCC=C[C@H]3OC23C=CCN(C(C)(C)C)C(=O)[C@@H]13 (stereo not given in full) | -0.0718 | -0.141 | -0.155 | -0.724 | -0.456 | -0.807 | -1.03 | -0.221 (inactive) | -0.346 | -0.128
C=C(COC)/C(=C/C[C@@H](OC(C)=O)c1ccc(CO)o1)c1cc(C(=O)OC)ccc1OC | -0.22 | 0.707 | -0.111 | 0.851 | -0.378 | 1.46 | 1.3 | 0.435 (inactive) | -0.179 | -0.0994
